Hits are enriched below; roughly 2.1% of the tested compounds scored in any of these assays.
NSD2 HMT inh: inhibitors of human histone methyltransferase NSD2 | NSD2 peptide methylation, AlphaScreen, 120 min | inhibition, % at 12.5 µM | 310,000 tested, 0.54% active; in the data active = inhibition above about 50%
PfHsp90 set2: growth inhibition of yeast expressing Plasmodium Hsp90; S. cerevisiae expressing PfHsp90, BacTiter-Glo ATP, 48 h; yeast lacking PDR1 and PDR3 efflux regulators; inhibition, % at 9.4 µM; 310,000 tested, 0.32% active;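 active = every replicate shows inhibition above about 80%, whatever the replicate mean, limit read from the data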;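 note: 0% = DMSO neutral controls and 100% = 20 µM radicicol positive controls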
ARNT-TACC3 inh: disruptors of human ARNT/TACC3 interaction | Q9Y6A5 | AlphaScreen His-ARNT PAS-B/GST-TACC3 binding, luminescence; TACC3 fragment carries E629A point mutation | inhibition, % at 9.99 µM | 390,000 tested, 0.66% active;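 active = mean inhibition of replicates at least 50% and at least half of replicates each reaching 50%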;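 note: 0% = complete ARNT plus TACC3 wells and 100% = ARNT alone without TACC3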
SIRT5 block: inhibitors of human sirtuin-5 desuccinylase; Q9NXA8; Purified SirT5, succinyl-peptide AMC, trypsin-coupled fluorescence; inhibition, % at 15 µM; 330,000 tested, 1.1% active; AID 652115; in the data active = inhibition above about 15%
Target sequence (Q9NXA8 whole entry, looked up): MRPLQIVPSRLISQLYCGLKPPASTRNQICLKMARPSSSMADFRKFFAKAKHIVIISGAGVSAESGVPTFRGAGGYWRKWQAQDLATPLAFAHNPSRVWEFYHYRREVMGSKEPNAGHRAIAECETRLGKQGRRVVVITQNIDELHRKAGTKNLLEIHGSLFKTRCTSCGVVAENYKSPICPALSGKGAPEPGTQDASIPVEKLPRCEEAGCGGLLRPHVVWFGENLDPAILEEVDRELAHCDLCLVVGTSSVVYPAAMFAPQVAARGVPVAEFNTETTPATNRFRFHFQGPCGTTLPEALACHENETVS
Casp6 inh: inhibitors of human caspase-6 | P55212 | purified caspase-6, Z-VEID-R110 cleavage fluorescence | inhibition, % at 12.5 µM | 350,000 tested, 0.53% active | AID 686996;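 active = mean inhibition across replicates at least about 35%, with every replicate also reaching that limit, limit read from the data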;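 note: 0% = median of neutral control wells and 100% = no fluorescence left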
Target sequence (P55212 24-179 limits assumed): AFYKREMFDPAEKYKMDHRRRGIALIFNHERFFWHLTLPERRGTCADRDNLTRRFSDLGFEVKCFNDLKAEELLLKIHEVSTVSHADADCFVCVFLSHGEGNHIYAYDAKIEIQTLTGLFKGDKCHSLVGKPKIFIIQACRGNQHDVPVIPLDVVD
Target sequence (P55212 194-293 limits assumed): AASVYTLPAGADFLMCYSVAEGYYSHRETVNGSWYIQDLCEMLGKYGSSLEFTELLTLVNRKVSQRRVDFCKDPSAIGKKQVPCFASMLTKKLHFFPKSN
An asterisk follows results filed as active; x = not tested or not shown; + = active, no number.

SMILES	NSD2 HMT inh	PfHsp90 set2	ARNT-TACC3 inh	SIRT5 block	Casp6 inh
C[C@H](CO)N1C[C@H](C)[C@H](CN(C)Cc2ccncc2)Oc2c(NC(=O)C3CC3)cccc2C1=O	x	x	19.7	1.8	0.4
O=C1CN(S(=O)(=O)Cc2ccccc2)C[C@H]2[C@H](c3ccc(C#CCC4CCCC4)cc3)[C@@H](CO)N12	x	x	x	9.5	1.4
O=C(O)C1C=Cc2ccccc2N1C(=O)c1ccccc1 (stereo unspecified) (tested in a mixture with another compound)	0.4	-3.7	-3.9	x	39.4*
O=C1C=C(c2cccs2)C[C@H](c2ccccc2)[C@H]1n1nnc([N+](=O)[O-])n1	1.4	92.4*	0.9	x	x
Cc1cc(F)ccc1S(=O)(=O)Nc1ncnc2sccc12	-0.5	8.9	-14.1	22.6*	-2.4
CN1C(=O)C(O)(c2sc(N)nc2-c2ccccc2)c2ccccc21 (stereo unspecified)	-1.3	17.7	x	21.2*	0.1
OC[C@H]1[C@H](c2ccc(-c3ccccc3)cc2)[C@@H]2CN(CCC(F)(F)F)CCCCN12	x	x	-2.2	27.1*	-11.3
CCN(CC)Cc1c(O)c(Cl)cc2c(C)c(C)c(=O)oc12	-0.3	2.9	-2.3	x	x
Nc1nc(NC(=O)C(Cl)(Cl)Cl)nn1-c1ccccc1	-1.0	-19.5	64.4*	x	-0.8
O=C(NCC1CC1)[C@@H]1[C@@H](CO)[C@@H]2Cn3c(ccc(-c4cccnc4)c3=O)[C@H]1N2C(=O)C1CCC1	x	x	-21.8	-39.8	2.0
Cc1ccccc1S(=O)(=O)N1[C@@H]2CNC[C@H]1[C@@H]2c1ccc(-c2ccc(C#N)cc2)cc1	x	x	x	-4.9	40.2*
O=C(NC1CCCc2ccccc21)c1ccccc1Cl (stereo unspecified)	-2.4	-3.8	-14.4	-0.6	1.5
O=C(O)/C=C1\NC(=O)c2ccccc21	-0.4	-10.3	-9.4	x	x
Cc1c(CC(=O)N[C@@H](C)C(=O)O)c(=O)oc2cc3occ(-c4ccccc4)c3cc12	4.7	15.5	48.1*	1.1	2.0
C[C@H]1CN([C@@H](C)CO)C(=O)c2cccc(NS(=O)(=O)c3ccc(F)cc3)c2O[C@H]1CN(C)Cc1ccccc1	x	x	-1.3	2.8	-0.3
C[C@@H]1CN([C@H](C)CO)C(=O)c2cc(-c3ccccc3F)cnc2O[C@@H]1CN(C)Cc1ccccc1	x	x	-4.3	-3.0	-0.1
COc1cc(OC)c2c(-c3ccccc3)cc(=O)oc2c1C(CCN1CCN(c2ccccc2)CC1)c1ccc(N(C)C)cc1 (stereo unspecified)	x	x	0.9	x	-6.1
CC(/C=N/n1c(-c2ccccn2)n[nH]c1=S)=C\c1ccccc1	-2.1	x	x	-2.7	0.4
CC1=C/C(=N\OS(=O)(=O)c2ccccc2)C(C)=CC1=O	-3.7	104.7*	x	-3.8	0.6
C[C@@H](O)C#Cc1ccc2c(c1)O[C@H](CN(C)Cc1ccc(-c3ccccc3)cc1)[C@@H](C)CN([C@@H](C)CO)S2(=O)=O	x	x	0.2	26.6*	0.5
C[C@@H]1CN([C@@H](C)CO)S(=O)(=O)c2ccc(/C=C/c3ccccc3)cc2O[C@H]1CN(C)C(=O)NC1CCCC1	x	x	6.6	16.2*	-1.4
CCC(=O)N(C)C[C@H]1Oc2cc(C#CCN(C)C)ccc2S(=O)(=O)N([C@@H](C)CO)C[C@H]1C	x	x	-8.1	2.0	-2.3
CC1=C/C(=C\c2ccc(Br)o2)C(=O)O1	97.8*	18.8	-1.6	0.1	83.1*
O=C(O)c1cc(O)c2c(c1)[C@@H]([C@H]1c3cc(C(=O)O)cc(O)c3C(=O)c3c(O[C@@H]4O[C@H](CO)[C@@H](O)[C@H](O)[C@H]4O)cccc31)c1cccc(OC3O[C@H](CO)[C@@H](O)[C@H](O)[C@H]3O)c1C2=O (stereo partly specified)	x	5.7	5.1	4.4	90.8*
CO[C@@H]1CN(C)C(=O)c2ccc(NS(=O)(=O)c3ccc(Cl)cc3)cc2OC[C@@H](C)NC[C@@H]1C	x	x	-3.5	-2.7	1.2
SMILES	NSD2 HMT inh	PfHsp90 set2	ARNT-TACC3 inh	SIRT5 block	Casp6 inh
CCCN(C)C[C@H]1OCCCC[C@@H](C)Oc2ccc(NS(=O)(=O)c3ccc(C)cc3)cc2C(=O)N([C@H](C)CO)C[C@H]1C	x	x	-0.2	4.8	-0.7
COc1ccccc1NC(=O)N1C[C@@H](O)COC[C@H]2O[C@H](CC(=O)NCCc3ccccc3)CC[C@@H]21	x	x	0.7	-1.6	0.4
C[C@@H]1CN([C@H](C)CO)C(=O)c2cc(NS(=O)(=O)c3ccc(Cl)cc3)ccc2O[C@H]1CN(C)Cc1ccncc1	x	x	-0.8	-0.3	-0.7
Cc1ccc(C(=O)NCC(c2ccco2)N2CCc3ccccc32)cc1C (stereo unspecified)	-3.7	x	-1.7	-2.3	-3.4
COc1ccc2sc(-c3ccccc3OC)c(-c3ccc(O)cc3)c2c1	x	107.0*	x	-0.2	-0.5
CCNC(=S)NNC(=O)c1ccccn1	-20.1	-5.5	67.5*	x	x
COc1cc(/C=C2/C(=O)NN(c3ccc(Cl)c(Cl)c3)C2=O)cc([N+](=O)[O-])c1O	32.8	-29.4	8.2	22.1*	x
CC1(C)NC(=O)N(CCCCOc2ccc(Cl)cc2)C1=O	-2.1	-8.6	-6.9	x	x
CC(C)N(CCC(=O)c1ccc2ccccc2c1)Cc1ccccc1	x	113.6*	0.1	-0.8	-0.7
O=[N+]([O-])c1c(Nc2ccc(O)cc2)cc(Cl)c2nonc12	44.6	-6.4	18.4	17.3*	14.7
C[C@@H]1CN([C@H](C)CO)C(=O)c2cccc(NC(=O)C3CCOCC3)c2O[C@@H]1CN(C)Cc1ccc(C(=O)Nc2ccccc2N)cc1	x	x	5.0	16.2*	1.5
C[C@@H]1CN([C@@H](C)CO)S(=O)(=O)c2ccc(-c3cccc(F)c3)cc2O[C@@H]1CN(C)S(=O)(=O)c1ccc(F)cc1	x	x	-7.0	16.6*	-0.6
CCN(C[C@H]1[C@H](c2ccccc2)[C@@H](CO)N1C(C)=O)C(=O)c1cccc(F)c1	x	x	-1.7	x	1.1
COc1ccccc1C#Cc1ccc([C@H]2[C@H](CO)N3CCCCN(C(=O)C4CCCC4)C[C@@H]23)cc1	x	x	7.5	16.9*	-1.2
COc1ccc(NC(=O)CSc2nnc3ccc(-c4cccnc4)nn23)cc1OC	-2.8	x	1.0	16.9*	-9.2
COc1ccc(CN(C)C[C@H]2OCCCC[C@H](C)Oc3ccc(NS(=O)(=O)c4ccccc4)cc3C(=O)N([C@H](C)CO)C[C@H]2C)cc1	x	x	-8.8	-1.9	-3.0
Cc1ccc(S(=O)(=O)N(C)C[C@H]2OCCCC[C@@H](C)Oc3ccc(NS(=O)(=O)c4ccc(Cl)cc4)cc3C(=O)N([C@H](C)CO)C[C@@H]2C)cc1	x	x	-10.7	17.1*	5.3
O=C(NC(=S)NNC(=O)c1ccccc1O)c1ccccc1	0.9	19.2	55.0*	-5.3	-1.3
COc1ccc(CNC(=O)/C=C/[C@H]2O[C@@H](n3cc(C)c(=O)[nH]c3=O)C[C@@H]2O)cc1	x	x	x	0.2	0.1
C[C@H]1CN([C@@H](C)CO)C(=O)c2cccc(NC(=O)Nc3ccc(C(F)(F)F)cc3)c2O[C@@H]1CN(C)S(=O)(=O)c1ccc(F)cc1	x	x	7.7	13.0	0.1
COc1ccccc1C#Cc1ccc([C@@H]2[C@@H](CO)N3CCCCN(C(=O)C4CCCC4)C[C@@H]23)cc1	x	x	-8.1	9.9	1.1
COc1ccc2c(c1)[C@H]1[C@H](CO2)[C@H](c2ccccc2)[C@]2(C)C(=O)Nc3ccc(Br)cc3C(=O)N12	x	+	35.5	x	-0.1
C[C@@H]1CN([C@@H](C)CO)C(=O)c2cccc(NS(=O)(=O)c3ccc(F)cc3)c2O[C@@H]1CN(C)S(C)(=O)=O	x	x	-2.8	-0.2	0.3
